Assay results: the antibiotic and cytotoxicity screens of Wong et al. (2023)
Out of some 39,000 compounds screened, about 3,300 (8.5%) were called active. What follows is part of a selection rich in actives, with near analogues and random picks from the rest.

test system: HepG2; experiment: cytotoxicity call (relative viability < 0.9); settings: 10 µM

| Compound | cytotoxicity call |
| --- | --- |
| C[C@@H]1CN([C@H](C)CO)C(=O)c2cc(NC(=O)Nc3cccc4ccccc34)ccc2O[C@@H]1CN(C)Cc1ccc(-c2ccccc2)cc1 | active |
| C[C@@H]1CCCCO[C@@H](CN(C)S(=O)(=O)c2ccc(Cl)cc2)[C@H](C)CN([C@@H](C)CO)C(=O)c2cc(NC(=O)Nc3ccc4c(c3)OCO4)ccc2O1 | inactive |
| Cc1noc(C)c1NC(=O)N(C)C[C@@H]1Oc2cc(Br)ccc2S(=O)(=O)N([C@H](C)CO)C[C@@H]1C | inactive |
| C[C@@H]1CCCCO[C@@H](CN(C)Cc2ccc3c(c2)OCO3)[C@@H](C)CN([C@@H](C)CO)C(=O)c2cc(NC(=O)Nc3cccc4ccccc34)ccc2O1 | inactive |
| COc1ccccc1C#Cc1cnc2c(c1)C(=O)N([C@H](C)CO)C[C@@H](C)[C@@H](CN(C)S(=O)(=O)c1cn(C)cn1)O2 | inactive |
| CC(=O)n1cc([C@@H]2C=C(C(=O)N3CCN(Cc4ccc5c(c4)OCO5)CC3)O[C@H](OCc3ccc(COC(=O)NCCCCCC(=O)NO)cc3)C2)c2ccccc21 | inactive |
| NC(=O)c1nnn(Cc2ccccc2)c1N | inactive |
| C[C@@H]1CN([C@@H](C)CO)C(=O)Cc2cc(NC(=O)CCCN(C)C)ccc2O[C@H]1CN(C)Cc1ccc(Oc2ccccc2)cc1 | inactive |
| CC(C)c1nc(N(C)S(C)(=O)=O)nc(-c2ccc(F)cc2)c1C=CC(O)CC(O)CC(=O)[O-].[Ca+2] (configuration not stated) | inactive |
| C[C@@H]1CCCCO[C@@H](CN(C)S(=O)(=O)c2ccc(Cl)cc2)[C@@H](C)CN([C@H](C)CO)C(=O)c2cc(NC(=O)NC3CCCCC3)ccc2O1 | inactive |
| COc1cc2c3cc1Oc1cc(ccc1O)O[C@H]1c4c(cc(OC)c(O)c4Oc4ccc(cc4)C[C@@H]3N(C)CC2)CCN1C | inactive |
| O=C(O)/C=C\C(=O)NCc1ccccc1 | inactive |
| CC(C)COC(=O)CNc1n[nH]c(=O)[nH]c1=O | inactive |
| Cc1cn(CCN2CCN(c3ccccc3-c3cc(C#N)cc(C(=O)NCCCN4CCCC4)c3)CC2)c2ccccc12 | active |
| C[C@@H]1CN([C@@H](C)CO)C(=O)c2cc(NC(=O)Nc3ccc(C(F)(F)F)cc3)ccc2O[C@@H]1CN(C)Cc1ccccc1 | active |
| COc1ccc(NC(=O)Nc2ccc3c(c2)C(=O)N([C@@H](C)CO)C[C@@H](C)[C@H](CN(C)CC2CCCCC2)OCCCC[C@H](C)O3)cc1 | inactive |
| CN1CCN(C(=O)C[C@H]2CC[C@@H]3[C@@H](COc4ccc(NC(=O)c5ccc(F)c(F)c5)cc4C(=O)N3C)O2)CC1 | inactive |
| C[C@H](CO)N1C[C@H](C)[C@@H](CN(C)S(=O)(=O)c2ccc(Cl)cc2)Oc2c(NC(=O)Nc3cccc4ccccc34)cccc2C1=O | active |
| C[C@H]1CN([C@@H](C)CO)C(=O)c2cc(C#Cc3ccncc3)cnc2O[C@H]1CN(C)S(=O)(=O)c1ccccc1F | active |
| C[C@H]1CCCCO[C@H](CN(C)Cc2ccc(C(F)(F)F)cc2)[C@@H](C)CN([C@@H](C)CO)C(=O)c2cc(NC(=O)C3CCCCC3)ccc2O1 | active |
| COc1ccc(NC(=O)Nc2ccc3c(c2)CC(=O)N([C@H](C)CO)C[C@@H](C)[C@H](CN(C)CC2CCCCC2)O3)cc1 | inactive |
| C[C@@H]1CN([C@@H](C)CO)C(=O)c2cc(NC(=O)Nc3cccc4ccccc34)ccc2O[C@H]1CN(C)Cc1ccncc1 | inactive |
| C[C@H]1CCCCO[C@H](CN(C)S(=O)(=O)c2ccccc2)[C@@H](C)CN([C@@H](C)CO)C(=O)c2cc(NC(=O)Nc3ccccc3)ccc2O1 | inactive |
| C[C@H]1CN([C@@H](C)CO)S(=O)(=O)c2ccc(C#Cc3ccccc3F)cc2O[C@H]1CN(C)C(=O)Cc1ccncc1 | inactive |

| Compound | cytotoxicity call |
| --- | --- |
| C[C@H]1CN([C@@H](C)CO)C(=O)c2cccc(NC(=O)c3ccncc3)c2O[C@H]1CN(C)S(=O)(=O)c1cn(C)cn1 | inactive |
| Cc1ccc(S(=O)(=O)Nc2ccc3c(c2)C(=O)N([C@H](C)CO)C[C@@H](C)[C@@H](CN(C)Cc2ccc(C(F)(F)F)cc2)O3)cc1 | active |
| C[C@@H]1CN([C@@H](C)CO)C(=O)Cc2cc(NC(=O)Nc3ccccc3)ccc2O[C@@H]1CN(C)Cc1ccc(-c2ccccc2)cc1 | inactive |
| CCCN(C)C[C@H]1OCCCC[C@H](C)Oc2ccc(NC(=O)c3ccccc3)cc2C(=O)N([C@@H](C)CO)C[C@H]1C | inactive |
| C[C@@H]1CN([C@H](C)CO)C(=O)c2cccc(NS(=O)(=O)c3cn(C)cn3)c2O[C@H]1CN(C)CC1CC1 | inactive |
| C[C@H]1C/C(=C\N(C)C)C(=O)C1=O | active |
| O=C(O)c1ccccc1Nc1cccc(C(F)(F)F)c1 | inactive |
| C[C@H](CO)N1C[C@H](C)[C@@H](CN(C)Cc2ccc(Cl)c(Cl)c2)OCCCC[C@H](C)Oc2ccc(NC(=O)Cc3ccccc3)cc2C1=O | active |
| C[C@H]1CCCCO[C@@H](CN(C)C(=O)NC2CCCCC2)[C@@H](C)CN([C@@H](C)CO)C(=O)c2cc(NS(=O)(=O)c3ccc(Cl)cc3)ccc2O1 | inactive |
| Cc1cn2c(=O)c(C(=O)O)cnc2s1 | inactive |
| C[C@H](CO)N1C[C@H](C)[C@@H](CN(C)S(=O)(=O)c2cccs2)Oc2ccc(NS(=O)(=O)c3ccc(F)cc3)cc2CC1=O | inactive |
| C[C@@H]1CN([C@@H](C)CO)C(=O)c2cc(NC(=O)CCCN(C)C)ccc2O[C@@H](C)CCCCO[C@@H]1CN(C)S(=O)(=O)c1cn(C)cn1 | inactive |
| C[C@H](CO)N1C[C@H](C)[C@@H](CN(C)CC2CCCCC2)OCCCC[C@H](C)Oc2ccc(NS(=O)(=O)c3ccc(F)cc3)cc2C1=O | inactive |
| O=C(C[C@@H]1CC[C@@H]2[C@H](COC[C@H](O)CN2C(=O)c2ccccn2)O1)NC1CCC1 | inactive |
| Cc1ccc(S(=O)(=O)N(C)C[C@H]2Oc3c(NC(=O)C4CCOCC4)cccc3C(=O)N([C@@H](C)CO)C[C@H]2C)cc1 | inactive |
| C[C@@H]1CN([C@H](C)CO)C(=O)c2cccc(NS(=O)(=O)c3cn(C)cn3)c2O[C@H]1CN(C)S(=O)(=O)c1ccccc1 | inactive |
| Cc1ccc(S(=O)(=O)Nc2ccc3c(c2)CC(=O)N([C@@H](C)CO)C[C@H](C)[C@H](CN(C)Cc2ccc(Cl)c(Cl)c2)O3)cc1 | active |
| Cc1ccc(S(=O)(=O)Nc2ccc3c(c2)C(=O)N([C@@H](C)CO)C[C@@H](C)[C@@H](CN(C)S(=O)(=O)c2ccc(Cl)cc2)OCCCC[C@@H](C)O3)cc1 | inactive |
| COc1ccc(NC(=O)Nc2ccc3c(c2)C(=O)N([C@@H](C)CO)C[C@H](C)[C@H](CN(C)C(=O)NC2CCCCC2)OCCCC[C@H](C)O3)cc1 | inactive |
| C[C@H](CO)N1C[C@H](C)[C@@H](CN(C)S(=O)(=O)c2ccc(F)cc2)Oc2ncc(Br)cc2C1=O | inactive |
| C=C(C)COc1ccc([N+](=O)[O-])cc1 | inactive |
| COc1ccc(S(=O)(=O)N(C)C[C@H]2Oc3c(NS(=O)(=O)c4ccccc4)cccc3C(=O)N([C@H](C)CO)C[C@H]2C)cc1 | inactive |
| C[C@@H]1CN([C@H](C)CO)S(=O)(=O)c2ccc(C#Cc3cccnc3)cc2O[C@@H]1CN(C)C(=O)Nc1ccc2c(c1)OCO2 | inactive |
| COc1cc(Nc2c(C#N)cnc3cc(OCCCN4CCN(C)CC4)c(OC)cc23)c(Cl)cc1Cl | active |

| Compound | cytotoxicity call |
| --- | --- |
| C[C@H]1CN([C@@H](C)CO)C(=O)c2cc(NC(=O)Nc3ccc(F)cc3)ccc2O[C@H]1CN(C)Cc1ccc(C(=O)Nc2ccccc2N)cc1 | inactive |
| CN1CCN(C(=O)C[C@@H]2CC[C@H]3[C@H](COc4ccc(NC(=O)C5CCOCC5)cc4C(=O)N3C)O2)CC1 | inactive |
| C[C@H](CO)N1C[C@H](C)[C@@H](CN(C)S(=O)(=O)c2cccs2)Oc2ccc(NS(C)(=O)=O)cc2CC1=O | inactive |
| Cc1ccc(S(=O)(=O)N(C)C[C@H]2Oc3cc(C#Cc4ccncc4)ccc3S(=O)(=O)N([C@@H](C)CO)C[C@@H]2C)cc1 | active |
| COc1ccc(C#Cc2cnc3c(c2)C(=O)N([C@H](C)CO)C[C@H](C)[C@@H](CN(C)C(=O)CN(C)C)O3)cc1 | inactive |
| Cc1noc(C)c1NC(=O)N(C)C[C@H]1Oc2c(NC(=O)C3CCOCC3)cccc2C(=O)N([C@@H](C)CO)C[C@@H]1C | inactive |
| C/C=C/c1ccc2c(c1)O[C@H](CN(C)S(=O)(=O)c1ccc(F)cc1)[C@H](C)CN([C@H](C)CO)S2(=O)=O | inactive |
| COc1ccc(NC(=O)Nc2ccc3c(c2)C(=O)N([C@H](C)CO)C[C@H](C)[C@H](CN(C)Cc2ccc(C(F)(F)F)cc2)OCCCC[C@H](C)O3)cc1 | inactive |
| C[C@@H]1CN(CCO[Si](C)(C)C(C)(C)C)C(=O)c2cc(NC(=O)Nc3ccccc3)ccc2O[C@@H](C)CCCCO[C@H]1CN(C)S(=O)(=O)c1ccc(F)cc1 | inactive |
| Nc1ncnc2[nH]cnc12 | inactive |
| C[C@@H]1CN([C@H](C)CO)C(=O)c2cc(NC(=O)CCCN(C)C)ccc2O[C@H]1CN(C)Cc1ccccc1 | inactive |
| CC(C)NC(=O)Nc1ccc2c(c1)CC(=O)N([C@H](C)CO)C[C@H](C)[C@H](CN(C)Cc1ccc(-c3ccccc3)cc1)O2 | inactive |
| C[C@H](CO)N1C[C@H](C)[C@@H](CN(C)C)OCCCC[C@H](C)Oc2ccc(NC(=O)Nc3cccc4ccccc34)cc2C1=O | inactive |
| C[C@@H]1CN([C@H](C)CO)C(=O)c2cc(NS(=O)(=O)c3ccccc3)ccc2O[C@@H](C)CCCCO[C@H]1CN(C)Cc1ccc(Cl)c(Cl)c1 | inactive |
| C[C@@H]1CCCCO[C@H](CN(C)Cc2ccc3c(c2)OCO3)[C@H](C)CN([C@H](C)CO)C(=O)c2cc(NC(=O)Nc3ccccc3)ccc2O1 | active |
| O=C(C[C@@H]1CC[C@H]2[C@@H](COC[C@@H](O)CN2S(=O)(=O)c2ccccc2Cl)O1)NCc1ccccc1Cl | inactive |
| C[C@@H]1CN([C@@H](C)CO)C(=O)Cc2cc(NC(=O)Cc3cn(C)c4ccccc34)ccc2O[C@H]1CN(C)C(=O)Nc1ccc(C(F)(F)F)cc1 | inactive |
| C=CCN1C(=O)[C@@]2(O[C@@H](CCO)[C@H]([Si](C)(C)F)[C@H]2C)c2cc(N3C(=O)c4cccc5cccc3c45)ccc21 | inactive |
| Cc1ccc(S(=O)(=O)N(C)C[C@H]2OCCCC[C@H](C)Oc3ccc(NC(=O)Nc4c(C)noc4C)cc3C(=O)N([C@@H](C)CO)C[C@@H]2C)cc1 | inactive |
| C[C@@H]1CN([C@@H](C)CO)C(=O)c2cc(NC(=O)Nc3ccccc3)ccc2O[C@@H](C)CCCCO[C@H]1CN(C)C(=O)OC(C)(C)C | inactive |
| Cc1ccc(S(=O)(=O)Nc2ccc3c(c2)C(=O)N([C@H](C)CO)C[C@H](C)[C@@H](CN(C)C(=O)Nc2cccc4ccccc24)OCCCC[C@@H](C)O3)cc1 | inactive |
| NC(=O)C1CCOCC1 | inactive |
| C[C@@H]1CCCCO[C@@H](CN(C)C(=O)Nc2cccc3ccccc23)[C@@H](C)CN([C@@H](C)CO)C(=O)c2cc(NC(=O)NC3CCCCC3)ccc2O1 | inactive |
